# From PubChem BioAssay
# Sfp PPTase inh: inhibitors of Bacillus subtilis Sfp phosphopantetheinyl transferase; Q9F4F7; Biochemical Sfp PPTase activity, qHTS; Potency, µM, inactives show largest response in the series, negative = inhibition, actives largely listed as inhibitors; hit rate 3.5% among 310,000; AID 1490;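 also: the enzyme is Sfp with the accession as filed and its product quenches rhodamine fluorescence; 0% = enzyme reaction without inhibitor and -100% = no enzyme wells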
#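 Fluorescence-quenching assay: 15 nM Sfp-PPTase preincubated 15 min at room temperature with compound, then 5 uM rhodamine-CoA and 12.5 uM BHQ-2-labelled YbbR peptide added. Fluorescence (ex 525/em 598 nm) read at start and after 30 min; difference gives rate.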
# ClpP mod: qHTS Assay for Activators of ClpP; purified B. subtilis ClpP, FRET peptide cleavage, 20 min; Potency, µM (highest dose often 57.5 µM), for inactives: at the highest dose activity change, negative = active; hit rate 1.9% among 340,000; AID 651965, 2013; ATP-dependent Clp protease proteolytic subunit (Bacillus subtilis (strain 168)), P80244; active = well fitted falling curve with a large enough effect; inconclusive = small, poorly fitted or top-dose-only effect; inactive = no such curve, though single readings can be large or run the other way; also: the source files actives as falling curves though it sought activators and does not explain the sign; nearly all actives have a fitted effect of over 65% in size
#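 ClpP 10 microg/mL final, pH 8 Tris/KCl buffer with BSA, glycerol, Tween-20; compound pinned in; FRET-FV substrate; RT 20 min; Ex320/Em430; ΔFRET vs ADEP 5.8 microM, DMSO, no enzyme.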
# VP16 counter: inhibits Gal4-VP16 luciferase reporter, ROR gamma counter-screen; Drosophila S2 Gal4-VP16 UAS-luciferase, luminescence, 20 h; Potency, µM (series often up to 53.6 µM), for inactives: at the highest dose activity, negative = inhibition, most hits filed as inhibitors; hit rate 3.5% among 310,000; AID 2546;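 also: Gal4-VP16 expression switched on by copper sulfate through the metallothionein promoter; % is scaled to controls: 0 for no effect and ±100 for the full control effect; nearly all actives have a fitted effect of over 50% in size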
# RORgamma inh: blocks mouse ROR gamma transcriptional activity. P51450. hit rate 5.4% among 310,000. Potency, µM (series often up to 53.6 µM), inactives show at the top dose activity change, negative = inhibition, usual class: inhibitors. Drosophila S2 Gal4-RORgamma UAS-luciferase reporter, 20 h; also: % is scaled to controls: 0 for no effect and ±100 for the full control effect; nearly all actives have a fitted effect of over 60% in size
#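 Luminescence from a UAS-regulated Photinus luciferase reporter in stably transfected Drosophila Schneider cells is measured; decreased signal marks ROR gamma inhibition. Fusion expression is induced by 700 uM copper sulfate for 20 hr.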
# PINK1 modulator: modulators of PINK1 expression | PINK1 immunofluorescence, high-content cytometry, 24 h | Potency, µM (highest dose often 76.6 µM), for inactives: top-dose activation (PINK1 increase), actives largely listed as activators | hit rate 0.2% among 410,000 | AID 624263; active = well fitted activation curve with a large enough effect; inconclusive = small, poorly fitted or top-dose-only effect; cell line not stated here; also: % of control where 0% means no effect; nearly all actives have a fitted effect of over 65% in size
#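 Compound titrations (5 concentrations, 24 h) on a stable cell line; DMSO and CCCP controls. Endpoint: fixed-cell PINK1 immunofluorescence with mitochondrial, cell and nuclear markers, scanned by microplate cytometer.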
# Epigenetic reg: derepresses silenced GFP reporter in murine cells; murine LDR cells, GFP reporter derepression, 30 h; Potency, µM (doses to about 53.9 µM), inactives show top-dose GFP activation, usual class: activators; hit rate 0.2% among 280,000; also: % of control where 0% means no effect; nearly all actives have a fitted effect of over 60% in size
#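 GFP-positive cell count by laser-scanning cytometry (objects 20–120 um) after 30 h, 37 C compound exposure of murine LDR cells; reporter is CMV-GFP integrated at a silenced locus, inducible by HDAC or DNMT inhibitors.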
# The depositor's hits bear a star; ? = inconclusive; · = no result shown; [ ] = remark or other dose. Shown are actives, neighbours in structure and some others; about 8.1% of the full set was active somewhere. Unless noted, calls follow the shape of the dose curve; as a rule, active = well fitted curve in the direction sought with a large enough effect; inconclusive = small, poorly fitted or top-dose-only effect, or another doubt; inactive = no such curve, though single readings can be large; an effect the other way counts as inactive or inconclusive. Potency is read from the fitted curve at half-maximal effect.
SMILES,Sfp PPTase inh,ClpP mod,VP16 counter,RORgamma inh,PINK1 modulator,Epigenetic reg
CCn1c(=O)cc(SCC(=O)NCc2ccc(Cl)cc2)c2ccccc21,·,-21%,·,·,5%,0%
CCOC(=O)C=C(C(=O)OCC)C(=O)OCC,18µM*,2%,4%,-27%,1%,?
CCCCNC(=S)N=Nc1c(O)n(Cc2ccccc2)c2ccccc12,?,-1%,6.3µM*,6.3µM*,1%,0%
COC(=O)c1ccc(NC(=S)NC(=O)c2cccnc2)cc1,89µM*,·,?,?,-1%,·
CC1=NN(C(=O)c2csc(C)c2)C(O)(C(F)(F)F)C1 (stereo not drawn),15%,-25%,5.6µM*,3.5µM*,0%,-1%
COc1ccc(C(=O)c2cn(Cc3ccc(C)cc3)c3cc4c(cc3c2=O)OCO4)cc1,·,1%,·,·,3%,0%
CCOC(=O)c1c(NC(=O)c2c(C(=O)O)cccc2[N+](=O)[O-])sc2c1CCCC2,18µM*,0%,-5%,15%,4%,·
O=C(O)CCSc1ncnc2sc(-c3ccccc3)cc12,-1%,·,5µM*,1.8µM*,2%,-1%
COc1ccc2c(c1)c(=O)oc1cc(OCC(=O)NC3CC3)ccc12,9%,?,-6%,-23%,7%,-2%
COC(=O)C(C(C)=O)C(NC(=O)OC(C)(C)C)c1ccccc1 (stereo not drawn),10%,·,1%,17%,·,1%
CC(/C=N/n1cnnc1)=C\c1ccccc1,1%,2%,-5%,25%,-4%,-1%
CCn1c(=O)c(C(=O)NCc2ccc(OC)cc2)c(O)c2ccccc21,4%,-6%,?,-12%,-2%,-1%
O=C(/C=C/c1cccc2ccccc12)c1ccncc1,25µM*,-2%,8.9µM*,-88%,-2%,?
COc1cccc(Nc2ncc3nc(-c4ccccc4)c(=O)n(C[C@H]4CCCO4)c3n2)c1,5%,·,-28%,9%,-1%,·
Cc1ccc2nc(-c3ccccc3)cn2c1,2%,14µM*,2.8µM*,1.6µM*,0%,0%
CC(=O)NC(=S)Nc1cccc([N+](=O)[O-])c1,18%,·,16%,?,0%,0%
CCOc1ccc2ccccc2c1C1NC(=S)N(C)C(C)=C1C(=O)OC (stereo not drawn),13%,8.9µM*,-6%,-4%,1%,-6%
CC(=O)OC[C@H]1O[C@@H](Sc2cccc3cccnc23)[C@H](OC(C)=O)[C@@H](OC(C)=O)[C@H]1OC(C)=O,-2%,4µM*,-21%,?,0%,16%
COc1cc(-c2cc(C)c3cccc(OC)c3n2)cc2c1OCCN(C(=O)CC1NC(=O)c3ccccc31)C2 (stereo not drawn),·,·,·,·,-1%,·
Cc1ccc(C(=O)NC(=S)Nc2ccccc2C(F)(F)F)c(C)c1,6%,-2%,-11%,3%,29%,-1%
O=C(CSc1n[nH]c(-c2ccccn2)n1)Nc1ccccc1F,?,·,5µM*,3.5µM*,0%,·
COc1cccc(/C=C(\C#N)c2nc3ccc(C)cc3[nH]2)c1,·,-14%,·,·,10%,?
CC(C)C(=O)NC(=S)Nc1ccccc1C(F)(F)F,23%,0%,?,5µM*,-1%,1%
CCc1ccc(NC(=O)C2CCN(S(=O)(=O)c3c(C)noc3/C=C\c3ccc(OC)cc3)CC2)cc1,·,-5%,·,·,0%,0%
CN(Cc1nc2ccccc2c(=O)[nH]1)c1ccccc1,17%,-2%,-5%,39%,?,-1%
SMILES,Sfp PPTase inh,ClpP mod,VP16 counter,RORgamma inh,PINK1 modulator,Epigenetic reg
CCCCC1(C)Cc2ccccc2C(=S)N1 (stereo not drawn),16%,-2%,5.6µM*,1µM*,-1%,-1%
CSCCCNC(=S)N1CCc2ccccc2C1,9%,0%,?,3.5µM*,0%,17%
O=C(NC(=S)Nc1ccc(N2CCN(C(=O)c3ccccc3)CC2)cc1)c1cccs1,16%,·,?,5.6µM*,1%,1%
Cc1cccc(C(=O)Nc2nc3ccc(S(C)(=O)=O)cc3s2)c1,12%,6%,?,-23%,9%,·
Cc1ccc2nc(-c3ccc(S(=O)(=O)N4CCOCC4)cc3)cn2c1,3%,·,13%,-1%,·,0%
O=C(O)/C(=C\c1cn(-c2ccccc2)nc1-c1cccnc1)NC(=O)c1ccccc1,26%,3%,-10%,4%,2%,0%
COC(=O)/C=C/c1cc(O)ccc1O,50µM*,·,·,·,·,13%
S=C(Nc1ccc(Oc2ccccc2)cc1)NC1CCCCC1,-5%,-1%,-4%[0.365 µM],2.2µM*,0%,0%
COc1ccc(CN2CC[C@H]3C=CC[C@@H](C(=O)Nc4ccccc4)[C@H]3C2=O)cc1OC,·,1%,·,·,·,·
COc1cc(OC)c(OC)cc1CNC1CCCCCC1,?,-1%,-8%,-12%,1%[38.3 µM],0%
CC1=CC(C)(C)N(C(=O)CCl)c2cc(C)ccc21,11%,·,-9%,-17%,4%,-1%
CCCCCOC(=O)Cc1c(O)c2ccccc2n(C)c1=O,-3%,28µM*,2%,?,-2%,0%
COc1cccc2cc(-c3nc(Nc4cccc(C)c4)sc3C)c(=O)oc12,·,1%,·,·,4%,3%
COc1ccc(OC)c(C(C)NC(=O)Cn2c(=O)cc(C)c3c(C)nn(-c4ccc(C)cc4)c32)c1 (stereo not drawn),·,-24%,·,·,1%,?
CCCOC(=O)C1=C(C)N(C)C(=O)NC1c1cc2c(cc1[N+](=O)[O-])OCO2 (stereo not drawn),14µM*,·,24%,3%,1%,-1%
Cc1ccc(NC(=O)CC2S/C(=N/N=C/c3ccco3)NC2=O)cc1Cl (stereo not drawn),-12%,·,2%[10 µM],?,3%,0%
CC(C)(C)n1[nH]c2c3c(ccc2c1=O)C(=O)c1ccccc1C3=O,15%,0%,-19%,?,-1%,-1%
CCc1ccc(N2CN(CCc3ccccc3)CNC2=S)cc1,15%,0%,6.3µM*,1.3µM*,2%,0%
O=C(O)[C@@H]1CSC2(CCSC2)N1 (stereo partly drawn),45µM*,·,-8%,-9%,·,-4%
COc1ccc(-n2nc(C(=O)NCCc3ccc(Cl)cc3)c3c4ccccc4n(C)c3c2=O)cc1,·,?,·,·,2%,3%
CCOC(=O)c1cc2c(ccn2C)n1Cc1cc(C)ccc1C,-10%,-15%,7%,1%,5%,-1%
